From PubChem BioAssay
OTUD3 inh – human OTUD3 deubiquitinase inhibition | Q5T2D3 | 47,000 tested, 0.7% active | purified OTUD3, Ub-rhodamine fluorescence, 2 h | inhibition, % at 25 µM
USP17 block – inhibitors of human USP17 deubiquitinase | A8MUK1 | purified USP17, Ub-rhodamine cleavage fluorescence, 3 h | inhibition, % at 50 µM | 47,000 tested, 6.5% active | AID 1645855
USP30 block – human USP30 deubiquitinase inhibition | purified USP30, Ub-rhodamine cleavage fluorescence | inhibition, % at 25 µM | 47,000 tested, 5.3% active | AID 1645860
Target sequence (Q70CQ3 whole entry, looked up): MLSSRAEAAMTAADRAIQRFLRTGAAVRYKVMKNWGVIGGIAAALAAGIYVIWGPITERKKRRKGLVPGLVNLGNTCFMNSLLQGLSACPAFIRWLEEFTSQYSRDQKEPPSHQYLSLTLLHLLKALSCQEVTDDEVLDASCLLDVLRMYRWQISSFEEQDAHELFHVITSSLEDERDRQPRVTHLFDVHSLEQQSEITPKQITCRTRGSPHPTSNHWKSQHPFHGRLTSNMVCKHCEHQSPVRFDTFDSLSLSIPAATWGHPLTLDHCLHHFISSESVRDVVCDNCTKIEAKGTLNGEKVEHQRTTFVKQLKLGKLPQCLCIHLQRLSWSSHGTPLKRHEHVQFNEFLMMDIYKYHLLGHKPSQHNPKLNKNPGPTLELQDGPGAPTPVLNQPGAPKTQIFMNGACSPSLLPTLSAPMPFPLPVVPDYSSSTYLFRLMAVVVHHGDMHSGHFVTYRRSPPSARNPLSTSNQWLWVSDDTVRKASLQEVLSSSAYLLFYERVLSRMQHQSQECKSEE
USP28 block – inhibitors of human USP28 deubiquitinase | purified USP28, Ub-rhodamine cleavage fluorescence, 30 min | inhibition, % at 25 µM | 47,000 tested, 3% active | Q96RU2 | AID 1645857
* hit, by the source's call; i = inactive; . = not tested or not shown. A selection: hits, their analogues and other compounds. The true share with any hit is near 11%. No stated cut-off is given here; in the data, active means inhibition above about 30%; inactive means the rest.

SMILES | OTUD3 inh | USP17 block | USP30 block | USP28 block
Cc1ccc(Cn2c(=O)n(CCC(=O)NCCc3ccccc3)c(=O)c3ccccc32)cc1 | 25 | 46* | 63* | 30
O=C(NCc1ccco1)C1CCN(c2cncnc2N2CCCC2)CC1 | -15 | -14 | -40 | -6
CCN1C(=O)Cc2cc(NC(=O)Cc3ccc(F)cc3)ccc21 | -6 | . | -4 | 1
COc1ccc(C(CNC(=O)c2cccs2)N2CCN(C)CC2)cc1 (centres undefined) | 11 | 14 | 17 | 8
Cc1cccc(Nc2ccc(NCCNC(=O)Nc3ccccc3F)nn2)n1 | 0 | 29 | . | .
COc1ccccc1-c1nc(SCc2ccccn2)n[nH]1 | 0 | -9 | -7 | 3
COc1ccc(Cc2nnc(Nc3ccc(F)cc3)[nH]c2=O)cc1 | 0 | -1 | 8 | 0
CCC1CCCCN1C(=O)CCc1c(C)nc2nc(NCc3ccc(C)cc3)[nH]n2c1=O (centres undefined) | 11 | 16 | 18 | 9
COCCn1c(C)c(C)c(S(=O)(=O)c2ccccc2)c1NC(=O)c1ccccc1C | -2 | -10 | -7 | -5
COc1ccc(CCN(C(=O)c2ccco2)C(C(=O)NC2CCCC2)c2ccc(Cl)cc2)cc1OC (centres undefined) | 4 | -2 | -7 | -7
CN=C(N)NCCC[C@H](N)C(=O)O | 8 | 16 | 31* | 11
CCCCN1CCS(=O)(=O)c2c(Cl)c(F)nc(Oc3ccc(OC)cc3)c21 | 8 | 25 | 4 | 10
NCCCS(=O)(=O)N[C@H]1C[C@H]2CN(Cc3ccccc3)Cc3ccccc3CN2C1 | -15 | -11 | -51 | -16
COc1cccc2cc(C(=O)N3CCc4nc(NC(=O)C5CCCO5)sc4C3)oc12 (centres undefined) | -1 | 34* | -8 | 14
Cc1ccccc1CNC(=O)Cn1c(=O)n(-c2ccccc2)c2ncccc21 | -3 | 47* | 14 | -10
CC(C)(C)OC(=O)N[C@@H](Cc1ccccc1)C(=O)NCC1CCC(C(=O)NCCc2c[nH]c3ccccc23)CC1 (some centres undefined) | 0 | 44* | -12 | -11
Cc1ccc(Cn2c(CCNC(=O)c3ccc(Cl)cc3)nc3ccccc32)cc1 | 2 | 68* | 52* | 1
COc1ccc(CCNC(=O)CSc2cc(=O)n(C)c3cc(Cl)ccc23)cc1OC | 4 | 38* | 30 | 6
CCOC(=O)c1ccc(NC(=O)C[n+]2cc(-c3ccc(C)cc3)n3c2CCC3)cc1 | 9 | -2 | 32* | 20
COc1ccc(C2(C(=O)Nc3nc(-c4ccc5c(c4)CCN5C(=O)CC(C)(C)C)c(C)s3)CCCCC2)cc1 | -10 | -1 | -45 | -2
O=C(COc1ccccc1-c1nnc(-c2ccccc2)o1)NCCc1ccco1 | 2 | 35* | -38 | 4
Cc1ccc(-c2nc(CNC(=O)C(C)Oc3ccccc3F)cs2)cc1 (centres undefined) | 19 | 7 | 46* | 9
COC(=O)CSc1nc(SCc2ccccc2)nc2sc3c(c12)CC(C)(C)OC3 | 9 | 4 | -18 | 11
Cc1occc1-c1cc2nc3c(c(=O)n2[nH]1)CN(Cc1cnn(C)c1C)CC3 | 4 | -106 | . | .
CN(C)c1ccc(C2CC(c3ccc(Br)cc3)=NN2C(=O)CCC(=O)O)cc1 (centres undefined) | 13 | 32* | 26 | 23
SMILES | OTUD3 inh | USP17 block | USP30 block | USP28 block
CC(C)NC(=O)COc1ccccc1-c1nnc(-c2ccccc2)o1 | 9 | 30 | 50* | 21
O=C(Cc1ccc(Cl)cc1)Nc1cc(-c2ccccn2)no1 | 0 | 40* | 5 | 1
Cc1ccc(-n2c(-c3ccccc3)cn3c4c(=O)[nH]c(=O)n(C)c4nc23)cc1C | 0 | 78* | -44 | 5
CC(=O)N1CCCC(c2nc(C)cc(-c3cc(F)ccc3C(=O)O)n2)C1 (centres undefined) | 8 | 7 | 64* | 7
Cc1nc2ccccc2n1CC(=O)OCc1cccc(Cl)c1 | -7 | 8 | -4 | 0
CCn1c(SCc2cc(C)ccc2C)nnc1-c1cnccn1 | -1 | . | 11 | 19
Cc1ccc(-c2cc(C(F)F)n3ncc(C(=O)NCc4ccc(Cl)cc4)c3n2)cc1 | -3 | -2 | -1 | -7
Cc1ccc(C)c(NC(=O)C[n+]2cc(-c3ccc(F)cc3)n3c2CCC3)c1 | 10 | 6 | 7 | 9
O=C(c1ccc2c(=O)n3c(nc2c1)CCCC3)N1CCC2(CC1)OCCO2 | 10 | 10 | 31* | 10
COc1cc2nc(NC(=O)c3ccc(F)cc3Cl)sc(=O)c2cc1OC | 19 | 62* | 92* | 78*
COCCC(=O)N1CCC2(CCN(Cc3ccc(OC)c(F)c3)C2)C1 (centres undefined) | -2 | -8 | -15 | -8
O=C(c1nnn(-c2ccc(Cl)cc2)c1-c1cccnc1)N1CCc2ccccc2C1 | 11 | . | 17 | 8
O=C(CCS(=O)(=O)c1ccc2c(c1)SCC(=O)N2)Nc1ccc(Cl)cc1F | -15 | -29 | -56 | 6
NC(=O)C1CCN(C(=O)c2cc3ccccc3o2)CC1 | -5 | -7 | -2 | -11
COc1ccc(C)cc1NC(=O)/C=C/c1ccc(F)cc1 | 1 | 0 | -2 | -10
COc1cc(C)c2c(=O)c3c(oc2c1)C(=O)c1c(O)c(OC)cc(O)c1C3=O | 33* | 71* | -30 | 35*
O=C(CCCCCn1c(=O)[nH]c2ccccc2c1=O)Nc1ccccc1Br | 21 | 16 | 35* | 3
CCc1cc(=O)[nH]c(NC2CCN(C(=O)C3(c4ccc(OC)cc4)CC3)CC2)n1 | 6 | 4 | 20 | 12
COc1ccc(-c2csc(-c3cc4c([nH]c3=O)CC(c3ccco3)CC4=O)n2)cc1 (centres undefined) | 3 | 21 | -188 | -23
O=C(CCCn1c(=O)c2ccccc2n(CC(=O)NCc2ccccc2Cl)c1=O)NCc1ccc2c(c1)OCO2 | 26 | 27 | 66* | 33*
COc1ccc(C(C)=O)cc1COC(=O)c1oc2ccc(Br)cc2c1C | -9 | 21 | -58 | 0
O=c1[nH]c(C2CCN(S(=O)(=O)c3ccc(S(=O)(=O)NC4CCCCC4)cc3)CC2)nc2c1nnn2Cc1c(Cl)cccc1Cl | 11 | 10 | 50* | 49*
Cc1noc(NS(=O)(=O)c2ccc(NC(=O)COc3ccc(N(C)C(=O)c4ccc(Cl)cc4)cc3)cc2)c1C | 0 | -28 | . | .
CCCc1ccccc1OCCNC(=O)/C=C/c1ccc(OC)c(OC)c1 | 6 | 0 | -10 | 27
CCOc1ccc(S(=O)(=O)n2cc3c(=O)n(C)c(=O)n(C)c3n2)cc1 | -1 | 33* | 9 | -7
COc1ccc(NC(=O)C2CCN(C3=NS(=O)(=O)c4ccccc43)CC2)cc1 | 13 | 43* | 41* | 17
O=C(NCCc1ccc(Cl)cc1)c1cc2ccccc2s1 | 7 | 13 | 28 | 12
N[C@@H](Cc1ccccc1)C(=O)N1CCC2(CC1)CN(C(=O)c1ccc(Cl)cc1)CCO2 | 21 | 46* | 68* | 45*
